# Test results published in PubChem BioAssay AID1259343 (VanderVen Lab, College of Veterinary Medicine, Cornell …, 2017).
# Among all 6,200 compounds or so, about 2,900 (47%) were called active. So high a share suggests a set chosen from earlier hits. Some of the results follow. A number with no mark means an inactive call. Cut-off read from the data, not from the text of the source: active = inhibition above about 50%; inactive = the rest.
# Experiment: Mycobacterium tuberculosis growth inhibition, primary screen (AID 1259343)
# Settings: inhibition: at 10 µM, stronger effect = higher value; outcome: 10 uM
row,SMILES,inhibition
1,Cc1cn(Cc2csc(C(C)C)n2)cc1C#N,1.23%
2,O=C(/C=C/c1ccc([N+](=O)[O-])s1)Nc1ccc(F)cc1F,99.5% (active)
3,Cc1[nH]c(=S)sc1CC(=O)Nc1cccc(OCc2ccc(F)cc2)c1,38.9%
4,Cc1ccc(Cl)c2sc(NCCN(C)C)nc12,36.2%
5,CCCCc1ccc(NC(=O)CSc2nc3nc(C)cc(C)n3n2)cc1,-36.7%
6,CCOC(=O)c1ccc(NC(=O)N2CCc3nc(Cc4ccccc4OC)nc(N4CCOCC4)c3C2)cc1,61.8% (active)
7,COc1ccc(CC2CN(C/C=C/c3ccccc3)CCO2)cc1 (configuration not stated),41.6%
8,CN(C)C=Nc1ccc(OC(F)F)c(Cl)c1,92% (active)
9,Nc1nc(-c2ccc(F)cc2)cs1,90.4% (active)
10,O=C(NCc1ccoc1)N1CCN(Cc2ccc(Cl)s2)CC1,2.21%
11,CNC(=O)NC(=O)COc1ccc(-c2ccccc2)cc1Cl,40.5%
12,Cc1nnc2n1N=CC=C(c1ccccc1)S2,54.6% (active)
13,COc1ccc(C(=O)N(C)c2nnc(C34CC5CC(CC(C5)C3)C4)s2)c(OC)c1,29.9%
14,O=C(Nc1ccccn1)C1CCN(c2cccc(C(F)(F)F)n2)CC1,92.4% (active)
15,CC(Cc1cnccn1)NC(=O)CCc1nnc(CCC2CCCCC2)o1 (configuration not stated),33.8%
16,O=C(COc1ccc(Cl)cc1)N1CCC(c2nc(-c3ccc(Cl)cc3F)no2)CC1,64.9% (active)

row,SMILES,inhibition
1,CN(C)CCCOc1ccc(-c2nnc3ccc(-c4cccc(Oc5ccccc5)c4)cn23)cc1,66.5% (active)
2,COc1cccc(-c2cc(C(=O)O)nc3cc(C(C)(C)C)nn23)c1,100% (active)
3,COc1cc(OC)nc(Nc2nc(C(N)Cc3ccc(Cl)cc3)cs2)n1 (configuration not stated),93.6% (active)
4,CC1=NN(c2nc(C)cc(C)n2)C(=O)C1Cc1ccccc1Cl (configuration not stated),-7.67%
5,N#Cc1c(F)cccc1NCc1csc(C2CC2)n1,57.3% (active)
6,Cc1[nH]nc(Nc2ccc(Cl)c(Cl)c2)c1[N+](=O)[O-],70.3% (active)
7,CC1CCN(S(=O)(=O)NCCc2ccccc2F)CC1,82.6% (active)
8,Cc1cc(C)nc(Nc2nc(C(N)Cc3ccc(Cl)cc3)cs2)n1 (configuration not stated),73.2% (active)
9,CCCCNC(=O)c1c(O)nc2sccn2c1=O,33.8%
10,Fc1ccc(C2C=C(c3ccccc3)Nc3nc(C(F)(F)F)nn32)cc1F (configuration not stated),3.02%
11,NC(=S)Nc1cccc(Br)c1,32.7%
12,COc1cc(N(C)CCC(O)c2ccccc2)ncn1 (configuration not stated),-15.6%
13,CCOC(=O)Cn1c(=NC(=O)c2cc(C)no2)sc2cc(Cl)ccc21,-4.33%
14,COc1ccc(C(NC(=O)c2ccc(C)s2)C2CC2)cc1 (configuration not stated),83.9% (active)
15,Cc1cc(C2=NNC(=NCc3ccc4c(c3)OCO4)SC2)c(C)n1Cc1ccco1,-5.02%
16,COc1ccc2nc(-n3nc(C)cc3NC(C)=O)sc2c1,86% (active)
